This is a sample that favours compounds with a hit; in the whole collection about 7.8% have one here.
HCV inh: inhibitors of hepatitis C virus infection. Huh7.5.1 HCVcc-Cre infection, luciferase reporter, 44 h. Potency, µM (doses to about 41.8 µM), most hits filed as inhibitors. 340,000 tested, 3.4% active; active = well fitted inhibition curve with a large enough effect; inconclusive = small, poorly fitted or top-dose-only effect, or another doubt; inactive = no such curve, though single readings can be large or run the other way
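Seed cells (1,000/well) for 4 h; treat with compound and infect with HCVcc-Cre, moi about 0.5. Incubate 44 h, then detect luciferase activity.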
VACV mCherry inh: inhibitors of vaccinia virus infection (mCherry reporter signal). Potency, µM (highest dose often 36.5 µM), most hits filed as inhibitors. 310,000 tested, 0.63% active. Vaccinia virus mCherry reporter infection, fluorescence; calls by dose curve; tested in A549 cells; also: nearly all actives have a fitted effect of over 35% in size
HCMV inh: blocks human cytomegalovirus replication | 410,000 tested, 4.5% active | activity change, negative = inhibition, % at 57.5 µM | HFF cells, HCMV-luciferase reporter, 72 h; hits give low values; in the data active = activity change below about -60%; inconclusive = no clear call, values can overlap the other calls; inactive = above about -39%
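Cell-based, HFFs, 1000 cells/well, 16 h 37C; cpds in DMSO + HCMV-luc, MOI 1 PFU/cell; 72 h 37C; OneGlo luminescence after 5 min RT; norm. to buffer vs Salinomycin 10uM.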
MARV entry inh: Marburg virus entry inhibition; Marburg virus pseudotyped entry inhibition, cell reporter; Potency, µM (doses to about 37.8 µM), usual class: inhibitors; 300,000 tested, 1.8% active; AID 540276; calls by dose curve; tested in HEK293 cells
VACV Venus inh: inhibitors of vaccinia virus (Venus reporter); Vaccinia virus Venus reporter expression, fluorescence; Potency, µM (doses to about 36.5 µM), actives largely listed as inhibitors; 330,000 tested, 0.46% active; AID 720580; calls by dose curve; tested in A549 cells; also: nearly all actives have a fitted effect of over 30% in size
LASV entry inh: blocks Lassa virus binding to or entry into cells; AID 540256; Potency, µM (doses to about 37.9 µM), most hits filed as inhibitors; 300,000 tested, 1.2% active; Lassa virus pseudotype entry inhibition, cell reporter; calls by dose curve; tested in HEK293 cells; also: nearly all actives have a fitted effect of over 50% in size
Large screens that a line does not name were inactive.

CN(C)c1ccc(CN2CCc3nc(N4CCN(c5ccccn5)CC4)ncc3C2)cc1	VACV mCherry inh inconclusive, LASV entry inh inconclusive (no result: HCV inh, MARV entry inh)
COc1ccc(S(=O)(=O)N(CC(=O)NCC2CCCO2)Cc2ccccc2)cc1C (stereo not drawn)	HCMV inh -90, LASV entry inh inconclusive
COc1c(/C=N/Nc2nc(N3CCCCC3)nc(N3CCCCC3)n2)cccc1[N+](=O)[O-]	HCV inh inconclusive, HCMV inh -92, MARV entry inh inconclusive
CCCN1C/C(=C/c2cccc([N+](=O)[O-])c2)C(=O)/C(=C/c2cccc([N+](=O)[O-])c2)C1	HCV inh inconclusive, HCMV inh -105, MARV entry inh inconclusive, LASV entry inh 2µM
Brc1ccc(CN2CCc3nc(N4CCN(c5ncccn5)CC4)ncc3C2)cc1	none (no result: HCV inh, MARV entry inh)
COc1ccc2c3c(n(C)c2c1)[C@@H](CO)N(C(=O)c1cnccn1)CC31CN(C(C)=O)C1	none (no result: HCV inh, VACV mCherry inh, MARV entry inh, VACV Venus inh, LASV entry inh)
Cc1ccc2c(c1)C1CN(C)CCC1N2C(=O)Nc1ccc(Cl)cc1 (stereo not drawn)	MARV entry inh inconclusive, LASV entry inh inconclusive
Cc1cc(N2CCN(c3cccc(C)c3C)CC2)n2cnnc2n1	MARV entry inh inconclusive (no result: HCV inh)
CCN(CC)CCCNCC(=O)Nc1ccc2c(c1)CCC2	HCV inh 10µM (no result: MARV entry inh, LASV entry inh)
CCOC(=O)c1c(NC(=O)c2cc3ccccc3c(=O)o2)sc2c1CCC(C(C)(C)C)C2 (stereo not drawn)	none (no result: HCV inh)
Cc1ccc(-n2nc(CO)c(C(=O)NCCCc3ccccc3)n2)cc1C	none (no result: HCV inh)
Cc1cc2ccccn2c1C(=O)c1ccc(C#N)cc1	HCMV inh -81, LASV entry inh inconclusive
CCOC(=O)N1CCN(Cc2ccccc2Cl)CC1	none
CCCNC(=O)C1=CC(c2ccc3c(c2)OCO3)=NS(=O)(=O)N1C	MARV entry inh inconclusive (no result: HCV inh)
Cc1cc(C)c(NC(=O)CSC2=Nc3ccccc3C3=NC(CC(=O)NCc4cccs4)C(=O)N23)c(C)c1 (stereo not drawn)	none (no result: HCV inh)
Cc1cc(Oc2ccc(C)c(Cl)c2)nc(SCC(=O)c2ccccc2)n1	HCV inh inconclusive, HCMV inh -74, MARV entry inh inconclusive, LASV entry inh inconclusive
Cc1cc(C)c2c(n1)SCC(=O)N2CC(=O)Nc1cccc(C)c1C	VACV mCherry inh inconclusive (no result: HCV inh)
CCOCC(=O)N1CCN(c2cccc(Cl)c2)CC1	HCMV inh inconclusive, MARV entry inh inconclusive
CCN(CC)CCCNC(=O)c1ccc(C)c(NC(=O)C2=C(C)OCCS2)c1	HCMV inh inconclusive (no result: VACV mCherry inh, MARV entry inh, VACV Venus inh, LASV entry inh)
N#C/C(=C\c1ccc(O)c([N+](=O)[O-])c1)c1nc2ccccc2s1	HCMV inh inconclusive, LASV entry inh inconclusive
Cc1cccc(NC(=S)NCCSc2ccc(Cl)cc2)c1	MARV entry inh inconclusive
O=C(NCC1CC1)[C@@H]1C[C@H]1[C@@H](NP(=O)(c1ccccc1)c1ccccc1)c1ccccc1	LASV entry inh inconclusive
COc1cccc(/C=N/Nc2ncccc2[N+](=O)[O-])c1OC	MARV entry inh 1.6µM, LASV entry inh inconclusive
Cc1ccc(NC(=S)NCCSc2ccc(Cl)cc2)c(C)c1	HCV inh inconclusive, HCMV inh -84
COc1cc(CN2CCc3nc(N4CCN(c5ccccn5)CC4)ncc3C2)cc(OC)c1OC	HCMV inh -63, VACV Venus inh inconclusive, LASV entry inh inconclusive (no result: HCV inh, MARV entry inh)
Cc1ccc(CNC(=O)c2cn(C3CCCCC3)c(=O)c3c2c2ccccc2n3C)o1	MARV entry inh inconclusive
COc1cccc(/C=N/Nc2ccc([N+](=O)[O-])cn2)c1O	HCV inh 1.1µM, VACV mCherry inh 1.1µM, HCMV inh -98, MARV entry inh inconclusive, VACV Venus inh inconclusive, LASV entry inh inconclusive
CC12CCC(=O)C=C1CCC1C2CCC2(C)C(O)(C(=O)CO)CCC12O (stereo not drawn)	HCMV inh -65
O=[N+]([O-])c1ccc(/C=N/Nc2ncccc2[N+](=O)[O-])s1	VACV mCherry inh inconclusive, HCMV inh inconclusive
COc1cc(CN2CCc3nc(N4CCN(c5ncccn5)CC4)ncc3C2)cc(OC)c1OC	HCMV inh -63, VACV Venus inh inconclusive, LASV entry inh inconclusive (no result: HCV inh, MARV entry inh)
Nc1ncc(S(=O)(=O)NCc2ccccc2)cn1	none (no result: HCV inh, MARV entry inh)
COCc1cc(C)nc2sc(C(=O)Nc3ccc(OC(F)(F)F)cc3)c(N)c12	MARV entry inh inconclusive, LASV entry inh inconclusive (no result: HCV inh)
Clc1ccc(CSc2nnc(Cn3cnc4ccccc43)o2)cc1	HCV inh inconclusive, HCMV inh -81, MARV entry inh inconclusive, VACV Venus inh inconclusive, LASV entry inh inconclusive
CCOc1ccccc1CN1CCc2nc(N3CCN(c4ccccc4F)CC3)ncc2C1	HCMV inh -64, VACV Venus inh inconclusive (no result: HCV inh, MARV entry inh)
CCCNC(=O)c1ccc(C)c(NC(=O)C2=C(C)OCCS2)c1	HCMV inh -77
O=C(NCC(c1cccnc1)N1CCc2ccccc21)c1ccc(Cl)cc1 (stereo not drawn)	VACV Venus inh inconclusive (no result: HCV inh, MARV entry inh)
COC(=O)c1ccc([C@H]2CC(=O)O2)cc1	VACV mCherry inh 11µM, VACV Venus inh inconclusive (no result: MARV entry inh, LASV entry inh)
O=C(CSc1nnc(Cn2nnc3ccccc32)o1)N(Cc1ccc(Cl)cc1)c1ccccc1	HCV inh 6.3µM, VACV mCherry inh inconclusive, MARV entry inh 6.3µM, VACV Venus inh inconclusive, LASV entry inh inconclusive
COC(=O)[C@H]1C[C@@H]1[C@H](NP(=O)(c1ccccc1)c1ccccc1)c1ccccc1	none
CN1CC(=O)Nc2cc(C(=O)O)ccc21	HCMV inh inconclusive (no result: HCV inh, MARV entry inh)
O=[N+]([O-])c1cc2c(cc1/C=N/Nc1nc(Nc3ccccc3)nc(N3CCCCC3)n1)OCO2	HCV inh inconclusive, HCMV inh -75 (no result: VACV mCherry inh, VACV Venus inh)
Cc1cc2ccccn2c1C(=O)c1cc([N+](=O)[O-])cc([N+](=O)[O-])c1	HCV inh inconclusive, VACV mCherry inh inconclusive, HCMV inh inconclusive, VACV Venus inh inconclusive
Clc1ncc(CN2CCN(c3ccccc3)CC2)s1	HCV inh inconclusive, HCMV inh inconclusive
Oc1c(CN2CCN(c3ccccc3)CC2)cc(Br)c2cccnc12	HCV inh inconclusive, HCMV inh -70 (no result: VACV mCherry inh, MARV entry inh, VACV Venus inh, LASV entry inh)
O=C(CCl)NCc1c(Cl)cccc1-n1cccc1	HCV inh inconclusive, HCMV inh -98, MARV entry inh inconclusive, LASV entry inh inconclusive (no result: VACV mCherry inh, VACV Venus inh)
CCc1ccccc1NC(=S)NCCSc1ccc(Cl)cc1	HCMV inh -88, MARV entry inh inconclusive, LASV entry inh inconclusive
COc1cccc(/C=N/Nc2nc(Nc3ccc([N+](=O)[O-])cc3)nc(N3CCCC3)n2)c1O	HCV inh inconclusive, VACV mCherry inh 4µM, HCMV inh inconclusive, MARV entry inh 2µM, LASV entry inh inconclusive
CC(C)OCc1cc(CN2CCN(c3ccccc3)CC2)c(O)c2ncccc12	VACV mCherry inh 11µM, HCMV inh -70, MARV entry inh inconclusive, VACV Venus inh inconclusive, LASV entry inh inconclusive (no result: HCV inh)
CCOc1ccccc1N(CC(=O)NCC1CCCO1)C(=O)CNS(=O)(=O)c1ccccc1 (stereo not drawn)	HCMV inh -69
O=[N+]([O-])c1ccc(Nc2nc(NC3CCCCC3)nc(N3CCCC3)n2)cc1	HCV inh inconclusive, HCMV inh -73, MARV entry inh inconclusive
CCOCc1cc(CN2CCN(c3cccc(Cl)c3)CC2)c(O)c2ncccc12	VACV mCherry inh inconclusive, HCMV inh -100, MARV entry inh inconclusive, LASV entry inh inconclusive (no result: HCV inh)

Bioassay records (PubChem)
